# From PubChem BioAssay (EPA / NIEHS)
# Active and inactive are the calls of the source. The calls were made as follows: active = hit-call score of the fitted dose curve at least 0.9, where 1 is the maximum; inactive = score below 0.9.
# Read-out: Transforming Growth Factor (TGFB1), TGFB1 (gene 7040)
# Experiment: LTEA_HepaRG_TGFB1: Life Technologies and Expression Analysis (LTEA) Assay for Transforming Growth Factor (TGFB1) Transporter using HepaRG (AID 2283533)
# Details: mRNA level, 48 h; actives raise or lower the signal
# Procedure: LTEA_HepaRG is a cell based, multiplexed-readout assay that uses HepaRG, a human liver cell line, with measurements taken at 48 hours after chemical dosing on a 96-well plate.LTEA_HepaRG_TGFB1 is one of 102 assay component(s) measured in the LTEA HepaRG cell culture assay. It is a marker of Cell proliferation, survival, death.Data from the assay component LTEA_HepaRG_TGFB1 was analyzed into 1 endpoint. This assay endpoint, LTEA_HepaRG_TGFB1, was analyzed with bidirectional fitting relative to DMSO as the negative control and baseline of activity. Using a type of inducible reporter, measures of mRNA induction for gain or loss-of-signal activity can be used to understand regulation of transcription factor activity. To generalize the intended target to other relatable targets, this assay endpoint is annotated to the growth factor intended target family, where the subfamily is transforming growth factor beta.
# A total of 1060 chemcials from the ToxCast library were tested in eight-point concentration-response experiments. Cell culture and cytotoxicity assays were conducted at Thermo Fisher Scientific's Custom Services facility (Madison, WI). A single lot of human HepaRG cells (Thermo Fisher Scientific, Frederick, MD) was used for the cell culture experiments. 96-well format collagen type I coated plates of human HepaRG cells were prepared using established methods. Briefly, cryopreserved HepaRG cells were thawed, plated at a density of approximately 100,000 cells/well in HepaRG Thaw, Plate, and General Purpose media (HPRG770, Thermo Fisher Scientific), and incubated for 48 hours. 0.5% DMSO was selected as vehicle control to balance the requisite need of DMSO in HepaRG cultures to maintain differentiation (for example, baseline metabolism, proportions of hepatocytes vs. cholangiocytes), while enabling further hepatic receptor pathway activation (for example, PXR and CAR) in response to chemical exposure. 48 hours after plating, the culture medium was replaced with HepaRG Serum-Free Incudtion Media. Cells were exposed to each test chemical in duplicate and maintained in CO2 incubators for another 48 hours. Chemical plates were thawed to room temperature and 200x concentrations of treatment groups were prepared. 8-point conentration-reponse curves were made with the highest exposure at 100 uM, followed by half-log dilutions, all in 0.5% DMSO. Each test plate contained variouse controls, induction positive controls (1mM phenobarbital), cytotoxicity positive controls ([…] aflatoxin B1), vehicle controls (0.5% DMSO), and total lysis controls (0.5% DMSO). Cell morphology images were taken using an Essen IncuCyte FLR automated microscope, with six 96-well plates imaged in about 24 minutes. Images were captured and exported and JPEG files. Spent culture media was transfered to black-well plates for the LDH assay, and remaining media was sorted at -80 C for later use. Cells were treated with RLT buffer and frozen until shipped for gene expression analysis. Total RNA was isolated from the cell suspension in 75 uL of Buffer RLT (Qiagen, Germantown, MD 20874) by Quintiles/Expression Analysis (Durham, NC) using a custom isolation procedure. Total RNA from each plate well was transferred to a preamplification plate. Fluidigm's 96.96 Dynamic ArrayTM (Fluidigm, Amsterdam, the Netherlands) technology was used for gene expression analyses by quantitative reverse transcription polymerase chain reaction (qRT-PCR, performed by Quintiles/Expression Analysis, Durham, NC)89. Standard TaqManTM Assays (Applied Biosystems/ThermoFisher Scientific, Foster City, CA) were used to assess the expression of 93 genes selected based on their selectivity and sensitivity to important hepatic receptors known to be modulated by environmental chemicals; importance in human hepatocyte functionality; and hepatotoxicity. […]
Structure (SMILES),AC50,outcome
CN1C(=O)N(c2ccccc2Br)Cc2cnc(Nc3ccc4c(c3)OCC(CO)O4)nc21 (stereo not given),24.2 µM (active),–
Cc1ncc(CO)c(CO)c1O,–,inactive
CCN(Cc1cccnc1)C(=O)c1cccc(Cl)c1[C@]1(C)C(=O)N(Cc2ccc(OC)cc2OC)c2ccc(Cl)cc21,14.5 µM (active),–
OC12N=C(c3ccccc3)SC1Cc1cc(Cl)ccc12 (stereo not given),–,inactive
CCCCCCCCCCCO,–,inactive
CCCC(=O)OCCC(C)C,–,inactive
CN1C(=O)CC[C@H]1c1cccnc1,–,inactive
CN(C)c1ccc(C(=C2C=CC(=[N+](C)C)C=C2)c2ccc(N(C)C)cc2)cc1,68.7 µM (active),–
O=C(OCCCCCCOC(=O)c1ccccc1)c1ccccc1,–,inactive
CC(C)(C)c1cc(/C=C2\SC(N)=NC2=O)cc(C(C)(C)C)c1O,4.43 µM (active),–
Cc1cc2c(cc1C(F)(F)F)N(C(=O)Nc1ccc(Oc3cccnc3C)nc1)CC2,–,inactive
O=C=NCCCCCCN=C=O,–,inactive
Cc1cccc2ccccc12,–,inactive
CC(=O)N1CCN(c2ccc(OC[C@H]3CO[C@](Cn4ccnc4)(c4ccc(Cl)cc4Cl)O3)cc2)CC1,90.9 µM (active),–
NC(=O)c1nc(-c2cccc(-c3cc(F)ccc3OCC(F)(F)C(F)(F)F)c2)n[nH]1,–,inactive
c1ccc2ccccc2c1,–,inactive
CCCCCCCCOC(=O)c1cc(O)c(O)c(O)c1,–,inactive
Cc1cn([C@H]2C[C@H](N=[N+]=[N-])[C@@H](CO)O2)c(=O)[nH]c1=O,–,inactive
O=C(O)Cc1cc(I)c(Oc2ccc(O)c(I)c2)c(I)c1,79.5 µM (active),–
O=C1CCC(C2CCCCC2)CC1,–,inactive

Structure (SMILES),AC50,outcome
CCCOC(=O)c1cc(O)c(O)c(O)c1,–,inactive
O=C1O[C@H]([C@@H](O)CO)C(O)=C1O,–,inactive
CC(C)(c1cc(Br)c(O)c(Br)c1)c1cc(Br)c(O)c(Br)c1,–,inactive
CCCCCCCCCCCCO,–,inactive
CCCCCCCC[Si](OCC)(OCC)OCC,–,inactive
Clc1ccccc1C(c1ccccc1)(c1ccccc1)n1ccnc1,91.9 µM (active),–
Oc1ccccc1,–,inactive
CC1=CC(=O)/C(=C(/C)O)C(=O)O1,–,inactive
c1ccc(C[n+]2cccc3ccccc32)cc1,–,inactive
O=CCCCC=O,–,inactive
CCCCCCCCN(C)CCCCCCCC,–,inactive
Cc1c2ccccc2c(C)c2c1ccc1ccccc12,35 µM (active),–
CCCCOC(=O)CC(CC(=O)OCCCC)(OC(C)=O)C(=O)OCCCC,–,inactive
CCCCCCCCCCCC[N+](C)(C)C,50 µM (active),–
OCCO,–,inactive
COc1cccc([C@H](O)C2CCN(CCc3ccc(F)cc3)CC2)c1OC,–,inactive
CC1(C)NC(=O)N(c2ccc([N+](=O)[O-])c(C(F)(F)F)c2)C1=O,–,inactive
CCO[Si](CCCNC(N)=O)(OCC)OCC,–,inactive
CN(C)C(=O)C1(N2CCCCC2)CCN(CC[C@@]2(c3ccc(Cl)c(Cl)c3)CN(C(=O)c3ccccc3)CCO2)CC1,47.2 µM (active),–
O=c1ccc2ccccc2o1,–,inactive
